Assay outcomes: PubChem BioAssay, Fisher Drug Discovery Resource Center
mcGAS RapidFire: inhibitors of mouse cGAS; Q8C6L5; hit rate 0.18% among 130,000; recombinant mouse cGAS, cGAMP by RapidFire MS; inhibition, % at 12.5 µM; AID 1259397;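 active = inhibition of cGAS enzyme activity at or above 60%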;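 also: enzyme stimulated by 45 bp dsDNA with ATP and GTP substrates; cGAMP share of summed cGAMP plus half ATP and half GTP signals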
* = called active by the depositor; ! = not active in a repeat. The entries come from a sample that favours hits as a whole.

SMILES	mcGAS RapidFire
Cn1cnn(CNC2(c3ccc(Cl)cc3)CCCCC2)c1=S	-9
CCNC(Cc1ccc(C)cc1)C1CC1 (stereo not drawn)	-14
O=c1[nH]cnc2nc(N3CCNCC3)[nH]c12	-32
CC(=O)OCC1=C(C(=O)O)N2C(=O)[C@@H](NC(=O)CCCC(N)C(=O)O)C2SC1 (stereo partly drawn)	73*!
O=c1c(O)c(-c2ccc(O)c(O)c2)oc2c(O)c(O)cc(O)c12	93*
O=C(O)COc1ccc(Cl)cc1Cl	96*
COc1c(C)cc(C(=O)C2CCCN(Cc3ccncc3)C2)cc1C (stereo not drawn)	-13
O=C(O)COc1cc(Cl)c(Cl)cc1Cl	98*
CCN(CC)P(=S)(c1ccc(C=NNC(N)=O)o1)N(CC)CC	-19
CCCCCCC(C)OC(=O)COc1ccc(Cl)cc1Cl (stereo not drawn)	-8
C=CCNC(=O)c1cn(Cc2ccc(C)o2)cc(C(=O)NCC2OCCc3ccccc32)c1=O (stereo not drawn)	5
CCC(O)Cn1cc(C2=CCN(Cc3c(F)cc(F)cc3F)CC2)cn1 (stereo not drawn)	-29
O=C(O)COc1ccccc1	7
O=C(Cc1ccccc1)N1CCCC(N2CCN(c3ccc(F)cc3)CC2)C1 (stereo not drawn)	-6
O=C(O)c1ccccc1-c1c2cc(Br)c(=O)cc-2oc2[c]([Hg])c(O)c(Br)cc12	99*!
CCOC(=O)Cn1c(C)nc2c(c1=O)C(CC)c1c(c3ccccc3oc1=O)O2 (stereo not drawn)	-10
Cc1cc(C)c(C2=NCCN3CCNC3(C(F)(F)F)C2)c(=O)[nH]1 (stereo not drawn)	0
O=C(c1cn2c(n1)CNCC2)N1C[C@@H](c2ccccc2)[C@@H]2[C@H]1C1CCN2CC1	-6
CCC(C)(C)C(=O)NC1CCSC1=O (stereo not drawn)	6
CC[C@@]1(O)C[C@H](O)c2c(cc3c(c2O)C(=O)c2c(O)ccc(O)c2C3=O)[C@H]1C(=O)OC	-9
Cn1nnc2c(N3CCNCC3)ncnc21	-5
CC[C@@]1(O)C[C@H](O[C@H]2C[C@H](N(C)C)[C@H](O)[C@H](C)O2)c2c(cc3c(c2O)C(=O)c2c(O)cccc2C3=O)[C@H]1C(=O)OC	98*
CC[C@@]1(O)C[C@H](O[C@H]2C[C@H](N(C)C)[C@H](O)[C@H](C)O2)c2c(cc3c(c2O)C(=O)c2c(O)ccc(O)c2C3=O)[C@H]1C(=O)OC	97*
COc1ccc(S(=O)(=O)NC2CN3CCC2CC3)cc1Br (stereo not drawn)	-4
COc1ccc(-n2cc(CNC(C)Cc3cnccn3)c(-c3cccc(F)c3)n2)cc1 (stereo not drawn)	-5
SMILES	mcGAS RapidFire
Cn1ccnc1C(=O)C1CCCN(Cc2cc3n(n2)CCNC3)C1 (stereo not drawn)	8
CCOc1ccc2[nH]c(=O)c(C3NCCc4[nH]cnc43)cc2c1 (stereo not drawn)	-9
COCCCN1C(=O)NC(=O)C2(Cc3ccccc3N3CCCCC32)C1=O (stereo not drawn)	-8
Cc1c(C(=O)Nc2ccc(F)cc2Cl)cnn1C(C)(C)C	6
Oc1cc(Cl)ccc1Oc1ccc(Cl)cc1Cl	-18
Brc1cccc(C2CC(c3cccnc3)=Nc3nnnn32)c1 (stereo not drawn)	-4
Cc1ccc2c(c1)C(=O)NC1(CCNCC1)N2	-5
O=[N+]([O-])c1ccccc1CBr	-4
O=C(Cc1ccc2c(c1)OCO2)N1CCCC(N2CCN(c3ccc(F)cc3)CC2)C1 (stereo not drawn)	-7
Cc1cccnc1CC(C)NCC(=O)NCc1ccccc1F (stereo not drawn)	-16
